Drawing on PubChem BioAssay (NCI), this text covers growth for 40 molecules.

Structures are written as SMILES. The panel holds about 83,000 compounds, 20% with a hit somewhere; the sample as a whole holds those more often.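 For each line, cells grew in 96-well plates with the test compound present at a single concentration for 48 hours.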 Unmarked numbers belong to inactive results. Calls of active or inactive are those of the source.

This experiment deals with COLO 205 colon. Kind of experiment: NCI-60 one-dose screen, 48 h (100 = growth as untreated, 0 = no growth, -100 = all killed). Particulars: 10 µM unless noted. The protocol:
Cells are grown in 96 well plates and exposed to the test compound for 48 hours. Compounds are tested at a single concentration, which is 10^-5 M for most compounds. The reported endpoint is percent growth (GI% or GIPRCNT), where numbers from 0 - 100% represent growth inhibition, and numbers from -100% - 0 represent cell death. For example, a value of 40 represents 60% growth inhibition. A value of 0 means no net growth occurred over the course of the experiment. A value of -40 indicates 40% of cells at the beginning of the experiment died by the end of the experiment. A value of -100 means all cells are dead at the end of the experiment.
NCI-60 Human Tumor Cell Lines Screen was performed using the standard one-dose NCI protocol, which is described in more detail at https://dtp.cancer.gov/discovery_development/nci-60/default.htm.
Compounds with GIPRCNT values below 10 were considered active. Activity score was based on GIPRCNT using the following formula: […]
Score is 0 for GIPRCNT values of 100 or above, 50 for GIPRCNT values of 0, and 100 for GIPRCNT values of -100.
`CNc1nc(S(=O)c2ccc(C#N)cc2)nc2ccccc12` (stereo not given): the growth was 91.6%.

For `Cc1cccc(Cl)c1NC(=O)c1ccc2nc(NC(=O)NCCN(C)C)sc2c1`, the growth is 45.1%. `COC(=O)c1cc(-c2ccc(S(C)(=O)=O)cc2)[nH]c1N/N=C/c1c(Cl)cccc1Cl`: the growth was -19.3% (active).

As to `O=c1oc2ccc([N+](=O)[O-])cc2cc1Br`, the growth is 105%. Under `COc1cc2c(c(OC)c1OC)-c1ccc(OC)c(=O)cc1[C@@H](NC(=O)CCl)CC2` stands -71.9% (active). Under `Cc1ccc(-c2nc3nc(-c4ccccc4)nc(N4CCNCC4)c3o2)cc1` stands -92.4% (active); under `CCC(=C(c1ccc(OCCN2CCCC2)cc1)c1ccc(OCCN2CCCC2)cc1)c1ccc(Cl)cc1`, -64.8% (active). Then `O=C1c2ccc3c4ccc5c6c(ccc(c7ccc(c2c37)C(=O)N1CCC[P+](c1ccccc1)(c1ccccc1)c1ccccc1)c64)C(=O)N(CCC[P+](c1ccccc1)(c1ccccc1)c1ccccc1)C5=O`, with 15.5%; and `CCOc1nc(-c2ccccc2)cc2c(O)c(C(=O)NN)[nH]c(=O)c12`, with 121%; and `Cc1ccc(CNc2ccc(Cl)cc2NCc2ccc(C)c(O)c2)cc1O`, with 90.2%. `COC1=CC(c2ccc[nH]2)=N/C1=C\c1[nH]c(C)c(C(=O)OCc2ccccc2)c1C`: the growth is -82% (active).

Turning to `CC1=Nc2cnc(Nc3ccc(OCCN4CCCC4)cc3)nc2Nc2ccccc21`, the growth was 72.2%. Then `Cc1cnc(C(=O)NNc2nc3sc4c(c3c(=O)n2C)C(C)CCC4)cn1` (stereo not given), with 0.0868% (active); and `CN1CCN(c2ccc(NC(=O)c3nc4ccc5[nH]ncc5c4c4c3CCCC4)cc2C(F)(F)F)CC1`, with 59.3%. For `Cc1cc(Cl)ccc1Nc1nc(C(F)(F)F)ccc1C(=O)N/N=C/c1ccc([N+](=O)[O-])cc1`, the growth was -65.6% (active). Under `CC(C)CCC[C@@H](C)[C@H]1CC[C@H]2[C@@H]3CC=C4C[C@@H](C(C(=O)O)C(=O)O)CC[C@]4(C)[C@H]3CC[C@]12C` stands -91.1% (active); under `COc1ccc2cc(C(=O)c3coc4ccc(O)cc34)ccc2c1`, 101%.

As to `COc1cnc2c(c1)C(=O)c1c-2n(CCCNCCO)c(=O)c2ccncc12`, the growth is -15.7% (active).

`C[C@]12CC[C@@H]3c4ccc(O)c([N+](=O)[O-])c4CC[C@H]3[C@@H]1CCC2=O`: the growth was 159%. As for `O=c1oc2ccccc2cc1C1=NN=C(SCc2ccccc2)SC1`, the growth is 113%. Turning to `CCCCN1C(=O)/C(=c2\sc3n(c2=O)C2C(NN=3)N(CC)C(=O)N2CC)c2ccccc21` (stereo not given), the growth is 1.59% (active). For the molecule `CCOC(=O)C1=C(NC)OCC1=O`, the growth is 112%. Under `O=S(=O)(NCCNc1nccc(-c2c(-c3cccc(F)c3)nc3occn23)n1)c1ccc(Br)cc1` stands 85.4%; under `O=C1c2c(c3c4ccc(Br)cc4oc3c3[nH]c4ccccc4c23)C(=O)N1O`, 42.7%; under `O=C(Nc1ccc(-c2nc(N3CCOCC3)c3cccn3n2)cc1)Nc1cccnc1`, 6.07% (active).

As for `O=C(c1ccccc1)C1C(=O)N2C(=S)N(c3ccccc3)C(=O)C2C1c1ccc(Cl)cc1` (stereo not given), the growth was 112%. Then `N#Cc1c(-c2cccs2)cc(-c2cccnc2)[nH]c1=O`, with 97.2%; and `O=C(Nn1c2c(sc1=NCc1ccccc1)C(=O)c1ccccc1C2=O)c1cc2ccc1CCc1ccc(cc1)CC2`, with 106%; and `C=CC(=O)NCc1ccc(Nc2nccc(-c3ccc(N4CCCC4)c(C#N)c3)n2)cc1`, with 31.4%. On to `CCOC(=O)c1cnc2ccccc2c1Cl`, for which the growth is 96.2%. Under `O=C(/C=C/c1cn(-c2ccccc2)nc1-c1ccc([N+](=O)[O-])cc1)c1ccc(Cl)cc1` stands 40.2%.

Consider `O=C(Nc1nc2ccc(F)cc2s1)c1cccnc1Nc1ccc(Cl)cc1`, for which the growth is 49.8%. For `C=C1C(=O)O[C@H]2[C@H]1CC/C(COC(=O)NCc1ccc(Cn3c(=O)sn(CCI)c3=O)cc1)=C\CC[C@@]1(C)O[C@@H]21`, the growth was -24.1% (active). For the molecule `CCCCOC(=O)OCc1cc(=O)c(O)co1`, the growth was 111%. Under `c1ccc(CNc2c3ccccc3nc3ccccc23)cc1` stands 7.29% (active); under `O=C(NNC(=O)c1ccc(-n2cc(-c3ccccc3)nn2)cc1)Nc1ccccc1`, 111%; under `CS(=O)(=O)C1=CN(CCO)C(=O)N2CCCN=C12`, 97.8%. Then `CCCCC[C@@H]1Cc2cc(O)c(C(=O)O)c3c2[C@H](C[C@]2(OC[C@@H](CC(=O)[C@@](C)(CC)C(=O)OC)[C@@H]2C)O3)O1`, with 145%; and `Cc1cc2c(O)c(-c3cccc(Cl)c3)c3sc(=O)oc3c2cc1C`, with 115%. Take `CCC(C)N(c1ccc(Cl)cc1)c1nc(-c2ccc(Br)cc2)cs1` (stereo not given): the growth was 112%.
